PubChem BioAssay AID588413 (Sanford-Burnham Center for Chemical Genomics, 2011)
About 2,500 (0.74%) of roughly 340,000 compounds were called active.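 Rule for the calls: active = inhibition above about 55% (limit read from the data); inactive = the rest.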 The list comes from a sample in which actives are over-represented; it also holds similar structures and randomly drawn compounds.

Assay: blockers of Gli reporter signaling – luciferase luminescence, Sufu-KO-LIGHT cells, uHTS, primary screen (AID 588413);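 note: 0% = DMSO-treated cells and 100% = wells with medium but no cells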
Conditions: Sufu-KO-LIGHT fibroblasts, at 5 µM, stronger effect = higher value
In the case of `Cc1nn(C)c(C)c1S(=O)(=O)N1CCC(CO)(Cc2ccc(Cl)cc2)CC1`, the inhibition is reported as 8.21% (inactive).
For `Oc1ccc2ccccc2c1N=Nc1nccs1`, the inhibition was 75.4% (active).
With `O=C(Cn1nnc(-c2ccccc2)n1)NC(=O)NC1CCCC1` the inhibition was 0.46% (inactive).
For `CC(OC(=O)c1ccc([N+](=O)[O-])cc1)C(=O)NCC1CCCCC1` (stereo not given), the inhibition was 6.02% (inactive).
For `Cc1ccccc1NC(=O)Cn1cc(C(=O)C2CC2)c2ccccc21`, the inhibition was -3.91% (inactive).
In the case of `N#Cc1c(-c2ccccc2)nc(SCc2cccc(C(F)(F)F)c2)[nH]c1=O`, the inhibition is reported as 2.78% (inactive).
In the case of `Cc1sc2nc(SCCO)n(-c3ccccc3)c(=O)c2c1C`, the inhibition is reported as 3.29% (inactive).
With `Cc1ccc(S(=O)(=O)N2CC(C)N(S(C)(=O)=O)C2)cc1` (stereo not given) the inhibition was -2.13% (inactive).
In the case of `Cc1ccsc1C(=O)OCC(=O)Nc1cccc(F)c1`, the inhibition is reported as -43.7% (inactive).
For `CC(=O)c1ccc(NC(=O)C(C)OC(=O)c2ccc(NS(=O)(=O)c3ccc4[nH]c(=O)[nH]c4c3)cc2)cc1` (stereo not given), the inhibition was 7.04% (inactive).
For `CN(C)CCCN(C(=O)c1ccc(S(=O)(=O)N2CCCCCC2)cc1)c1nc2ccc(Br)cc2s1`, the inhibition was 42.7% (inactive).
In the case of `CC1(C)CC(=O)c2c(n(S(=O)(=O)c3ccccc3)c3ccc(NS(=O)(=O)c4ccccc4)cc23)C1`, the inhibition is reported as 84.1% (active).
For `O=C(CN1CCN(S(=O)(=O)c2cc(Cl)ccc2Cl)CC1)c1ccc(O)c(O)c1`, the inhibition was 58.2% (active).
With `Cc1ccc2nc(-c3ccc(Br)cc3)cn2c1` the inhibition was 20.9% (inactive).
For `COc1ccc(CCC(=O)c2ccc(OC)cc2)cc1`, the inhibition was 1.15% (inactive).
For `O=C(C(c1ccccc1)c1ccccc1)N1CCN(CC(O)COc2ccccc2)CC1` (stereo not given), the inhibition was 3.62% (inactive).
For `O=C(CCNC(=O)c1ccc(Br)cc1)NCC(c1ccco1)N1CCCCC1` (stereo not given), the inhibition was 2.12% (inactive).
With `Cc1cc(C)c(C)c(S(=O)(=O)Nc2cccnc2)c1C` the inhibition was 1.03% (inactive).
With `O=C1/C(=C\c2cccnc2)CN(Cc2ccccc2)C/C1=C\c1cccnc1` the inhibition was 99.3% (active).
For `Cc1ccc(SC(=O)COc2ccc(C)c(C)c2)cc1`, the inhibition was -16.4% (inactive).
For `CCOc1ccc2nc(N(CCCN(C)C)C(=O)c3ccc(C(=O)c4ccccc4)cc3)sc2c1`, the inhibition was 65.2% (active).
In the case of `COc1cc2c(cc1OC)CN(CC(=O)Nc1ccc(F)cc1)CC2`, the inhibition is reported as 9.09% (inactive).
With `Cn1c(=O)c2c(nc(NCCNC(=O)c3ccco3)n2Cc2ccccc2F)n(C)c1=O` the inhibition was -26.1% (inactive).
With `COCC(=O)Nc1ccc(Br)cc1` the inhibition was -3.01% (inactive).
With `NC1=NC(=O)C(Cc2cccc(Cl)c2Cl)S1` (stereo not given) the inhibition was -27.7% (inactive).
